# Results reported in the supplement of paper PMC6331611.
# ± gives the standard deviation of the averaged measurements. Over roughly 1,600 compounds, “normalized intracellular growth (luminescence, IQM-normalized) in RAW264.7 macrophages” has its median near 1; the lowest 2% begin near 0.43. The entries come from a sample that favours the lowest values as a whole.
# Test system: Salmonella enterica serovar Typhimurium SL1344
# Experiment: normalized intracellular growth (luminescence, IQM-normalized) in RAW264.7 macrophages (fraction of plate interquartile mean); higher = more bacterial growth (less inhibition)
# Settings: 10 µM
Structure (SMILES),normalized intracellular growth (time point: T3 (3 h)),normalized intracellular growth (time point: Tfinal (~6 h))
CC(C)Nc1ncccn1,0.928 ± 0.053,1.05 ± 0.2
NC(=O)[C@@H]1CCCN1C(=O)[C@H](Cc1c[nH]cn1)NC(=O)[C@@H]1CCC(=O)N1,1.02 ± 0.038,0.959 ± 0.044
NC[C@H]1O[C@H](O[C@H]2[C@H](O)[C@@H](O[C@H]3O[C@H](CO)[C@@H](O)[C@H](N)[C@H]3O)[C@H](N)C[C@@H]2N)[C@H](N)[C@@H](O)[C@@H]1O,0.81 ± 0.012,0.554 ± 0.025
COCC1=C(C(=O)OC(C)OC(=O)OC(C)C)N2C(=O)[C@@H](NC(=O)/C(=N\OC)c3csc(N)n3)[C@H]2SC1 (stereo partly drawn),0.953 ± 0.066,1.06 ± 0.2
CC1(C)OC(=O)C(OCC2CC2)=C1c1ccc(S(C)(=O)=O)cc1,1.15 ± 0.017,1.2 ± 0.13
O=C(O)c1ccc[n+]([O-])c1,0.967 ± 0.051,1.05 ± 0.023
CCC(=O)O[C@H](CC(=O)O)C[N+](C)(C)C,1.06 ± 0.052,1 ± 0.028
OCC(S)CS (stereo not drawn),0.927 ± 0.011,1.03 ± 0.053
Cc1nccnc1N1CCCCC1,1.09 ± 0.057,0.933 ± 0.023
CC(=O)OCC1=C(C(=O)O)N2C(=O)[C@@H](NC(=O)CSc3ccncc3)[C@H]2SC1,1 ± 0.024,0.957 ± 0.042
CC1(C)[C@H]2CC[C@]1(CS(=O)(=O)O)C(=O)C2=Cc1ccc(C=C2C(=O)[C@@]3(CS(=O)(=O)O)CC[C@@H]2C3(C)C)cc1,0.978 ± 0.028,1.17 ± 0.22
Cc1oc(=O)oc1CN1CCN(c2cc3c(cc2F)c(=O)c(C(=O)O)c2n3C(C)S2)CC1 (stereo not drawn),1.14 ± 0.069,0.0187 ± 0.0013
Nc1ccc(C(=O)O)cc1,1.023 ± 0.0022,0.829 ± 0.11
N#Cc1ccc2c(c1)N(CCCN1CCC(O)CC1)c1ccccc1S2,1.04 ± 0.014,0.869 ± 0.15
N[C@@H](C(=O)N[C@@H]1C(=O)N2C(C(=O)O)=C(Cl)CS[C@H]12)c1ccccc1,1.03 ± 0.054,1.08 ± 0.021
CNC(=N)NCCC[C@H](N)C(=O)O,1.11 ± 0.029,0.921 ± 0.26
CO/N=C(\C(=O)N[C@@H]1C(=O)N2C(C(=O)OCOC(=O)C(C)(C)C)=C(/C=C\c3scnc3C)CS[C@H]12)c1csc(N)n1,0.923 ± 0.047,0.0689 ± 0.074

Structure (SMILES),normalized intracellular growth (time point: T3 (3 h)),normalized intracellular growth (time point: Tfinal (~6 h))
NCCNCCNCCN,0.972 ± 0.044,1.2 ± 0.037
Cc1nnc(SCC2=C(C(=O)O)N3C(=O)[C@@H](NC(=O)Cn4cnnn4)[C@H]3SC2)s1,1.09 ± 0.087,1.2 ± 0.074
CC(C)C[C@@H]1NC(=O)[C@H](CCCN)NC(=O)[C@H](C(C)C)NC(=O)[C@H](Cc2ccc(O)cc2)N[C@@H](CCC(=O)O)C(=O)N[C@@H](CC(N)=O)C(=O)[C@@H](Cc2ccccc2)NC(=O)[C@H](Cc2ccccc2)NC(=O)[C@@H]2CCCN2C(=O)[C@@H](Cc2ccccc2)NC1=O,0.95 ± 0.055,1 ± 0.064
CC=CC1=C(C(=O)O)N2C(=O)[C@@H](NC(=O)[C@H](N)c3ccc(O)cc3)[C@H]2SC1,1.06 ± 0.039,0.738 ± 0.11
CO/N=C(\C(=O)N[C@@H]1C(=O)N2C(C(=O)O)=C(COC(C)=O)CS[C@H]12)c1csc(N)n1,0.898 ± 0.017,0.178 ± 0.0072
O=c1[nH]c(=O)n([C@H]2C[C@H](O)[C@@H](CO)O2)cc1I,1.005 ± 0.0041,1.01 ± 0.2
COc1ccc2cc(C(C)C(=O)O)ccc2c1 (stereo not drawn),1.04 ± 0.036,1.09 ± 0.089
C=C[C@H]1CN2CC[C@H]1C[C@H]2[C@H](O)c1ccnc2ccc(OC)cc12,0.978 ± 0.042,0.953 ± 0.058
CC(=O)OCC1=C(C(=O)O)N2C(=O)[C@@H](NC(=O)Cc3cccs3)[C@H]2SC1,0.979 ± 0.037,1.01 ± 0.027
NC(=O)NC(=O)Cc1ccccc1,0.993 ± 0.021,0.979 ± 0.038
CC(C)(C)C(=O)C(Oc1ccc(Cl)cc1)n1ccnc1 (stereo not drawn),1.042 ± 0.0043,1.12 ± 0.016
Cn1nnnc1SCC1=C(C(=O)O)N2C(=O)[C@@H](NC(=O)[C@H](O)c3ccccc3)[C@H]2SC1,1.08 ± 0.041,1.02 ± 0.17
C=CC1=C(C(=O)O)N2C(=O)[C@@H](NC(=O)/C(=N\O)c3csc(N)n3)[C@H]2SC1,0.973 ± 0.034,0.0262 ± 0.0031
CO/N=C(\C(=O)N[C@@H]1C(=O)N2C(C(=O)O)=C(C[N+]3(C)CCCC3)CS[C@H]12)c1csc(N)n1,1.01 ± 0.054,0.0358 ± 0.0021
CCc1cn([C@H]2C[C@H](O)[C@@H](CO)O2)c(=O)[nH]c1=O,1.09 ± 0.034,0.868 ± 0.01
O=c1[nH]c(=O)n([C@H]2C[C@H](O)[C@@H](CO)O2)cc1F,0.699 ± 0.043,0.209 ± 0.03
CCCCC(CC)COC(=O)c1ccccc1O (stereo not drawn),1.05 ± 0.055,0.89 ± 0.17
